Measured values reported in publication PMC5700166.

biological target: T1, GST-Nv-NF-kB (Ser allele) (Nematostella vectensis, UniProt A7UNT2 2-411); assay: protein-binding microarray (PBM); PBM: ~300 nM protein, 6 mM HEPES pH 7.8, 80 mM KCl, 0.5 mM EDTA, 0.5 mM EGTA, 6% glycerol, 35 ng/ul poly-dIdC, 1% milk, 1 h, room temperature; Ap Aiptasia and Nv Nematostella (sea anemones) / Co Capsaspora / Aq Amphimedon (sponge) / Dm Drosophila / Hu human; RHD is the Rel homology domain; high values mean tight binding; conditions: dsDNA, one strand shown
T1 sequence: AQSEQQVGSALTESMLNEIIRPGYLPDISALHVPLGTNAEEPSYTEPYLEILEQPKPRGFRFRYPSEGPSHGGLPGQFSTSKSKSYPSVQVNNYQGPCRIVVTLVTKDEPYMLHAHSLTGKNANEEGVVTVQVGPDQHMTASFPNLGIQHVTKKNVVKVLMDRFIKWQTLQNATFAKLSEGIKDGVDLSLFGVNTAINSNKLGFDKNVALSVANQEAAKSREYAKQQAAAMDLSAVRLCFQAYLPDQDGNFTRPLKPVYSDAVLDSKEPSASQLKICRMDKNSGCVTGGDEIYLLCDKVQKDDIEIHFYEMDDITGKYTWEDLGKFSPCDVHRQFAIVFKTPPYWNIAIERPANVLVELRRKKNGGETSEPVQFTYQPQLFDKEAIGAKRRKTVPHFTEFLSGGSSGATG

| Sequence | binding signal [z-score] |
| --- | --- |
| CCGATTAACATCAGAATACCCCCTGATGTTAATCGGGTCTTGATTCGCTTGACGCTGCTG | 6.16 |
| CCGATTAACATCAAGGGGGGGGCTGATGTTAATCGGGTCTTGATTCGCTTGACGCTGCTG | 3.66 |
| CCGATTAACATCAAAGAGCCCCCTGATGTTAATCGGGTCTTGATTCGCTTGACGCTGCTG | 3.77 |
